Some test systems named below: NCI-H23 lung; NCI-H226 lung; NCI-H322M lung; HOP-62 NSCLC; NCI-H460 lung; HOP-92 NSCLC; NCI-H522 lung; A549/ATCC NSCLC; 786-0 renal; COLO 205 colon; DU-145 prostate; K-562 leukemia; MALME-3M melanoma; MDA-MB-231 breast; RXF 393 renal; SF-268 CNS; SF-295 CNS; SF-539 CNS; UACC-257 melanoma; M14 melanoma.
What all share (assay): NCI-60 one-dose screen, 48 h (100 = growth as untreated, 0 = no growth, -100 = all killed)
Holding throughout (details): 10 µM unless noted

Compounds without any hit were thinned out: in the full panel of roughly 83,000, 20% have a hit.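 A percent growth of 40 corresponds to 60% growth inhibition; 0 means no net growth; -100 means all cells died. Active threshold: below 10.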 A number with no mark means an inactive call. Calls of active or inactive are those of the source.

Consider `O=C1Nc2ccc(Cl)cc2C12Nc1cc(Cl)ccc1S2` (stereo not given), for which the growth with NCI-H23 lung was 69.1%; in the assay with NCI-H226 lung it was 105%; in the assay with NCI-H322M lung it was 100%; with HOP-62 NSCLC it was 103%; in the assay with NCI-H460 lung it was 62.7%; in the assay with HOP-92 NSCLC it was 77.2%. For the same compound, the growth in the assay with NCI-H522 lung was 47.1%; in the assay with A549/ATCC NSCLC it was 72.9%; with 786-0 renal it was 89.4%; in the assay on COLO 205 colon, 101%; with DU-145 prostate, 96.5%; in the assay on K-562 leukemia, 39.2%. The growth in the assay on MALME-3M melanoma is 74.2%; in the assay with MDA-MB-231 breast, 83.2%; in the assay with RXF 393 renal, -8.23% (active); with SF-268 CNS, 88.3%; in the assay with SF-295 CNS it was 106%; in the assay on SF-539 CNS, 87.9%. Moreover, the growth with UACC-257 melanoma is 129%; in the assay with M14 melanoma it was 93.9%.
As for `COc1ccc(-c2nc3sccn3c2/C=C/C(=O)c2cc(F)cc(F)c2)cc1`, the growth with NCI-H23 lung is 76.3%; in the assay on NCI-H226 lung, 80.5%; in the assay on NCI-H322M lung, 123%; with HOP-62 NSCLC it was 85.8%; in the assay on NCI-H460 lung it was 88.4%; with HOP-92 NSCLC it was 18.6%. Also, the growth with NCI-H522 lung is 48.6%; with A549/ATCC NSCLC, 89.3%; in the assay with 786-0 renal, 89.1%; with COLO 205 colon it was 68.3%; in the assay on DU-145 prostate, 86.2%; in the assay with K-562 leukemia, 19.1%. Moreover, the growth was 102% in the assay on MALME-3M melanoma; 62.6% in the assay on MDA-MB-231 breast; 54.4% with RXF 393 renal; 81.8% in the assay on SF-268 CNS; 116% with SF-295 CNS; 92.8% in the assay with SF-539 CNS. In addition, the growth in the assay on UACC-257 melanoma is 101%; in the assay on M14 melanoma, 89.2%.
With `CCCCCCCCCCCCNC(=O)[C@H]1CSC(c2ccsc2)N1` (stereo not given in full), the growth with NCI-H23 lung is -52.9% (active); with NCI-H226 lung it was -74.1% (active); with NCI-H322M lung, 3.58% (active); with HOP-62 NSCLC, -94.7% (active); with NCI-H460 lung, -80.1% (active); in the assay with HOP-92 NSCLC, -10% (active). Further, the growth is 32.7% with NCI-H522 lung; 63.7% in the assay with A549/ATCC NSCLC; -94.8% (active) in the assay on 786-0 renal; 84% with COLO 205 colon; -85.8% (active) in the assay on DU-145 prostate; -57% (active) in the assay with K-562 leukemia. The growth with MALME-3M melanoma is -69.9% (active); in the assay with MDA-MB-231 breast it was -80.5% (active); in the assay on RXF 393 renal, -93.2% (active); in the assay on SF-268 CNS, -77.1% (active); in the assay with SF-295 CNS it was -29.9% (active); with SF-539 CNS, -89.2% (active). In addition, the values for the growth in the assay with UACC-257 melanoma and in the assay with M14 melanoma were -87.2% (active) and -77.5% (active), respectively.
Regarding `COc1ccc(/C=C2\Oc3cc(OCCCN4CCCC4)ccc3C2=O)c(OC)c1`, the growth in the assay with NCI-H23 lung was 87.9%; in the assay on NCI-H226 lung, 96.4%; in the assay with NCI-H322M lung, 94.6%; in the assay with HOP-62 NSCLC, 101%; in the assay on NCI-H460 lung, 23.5%; with HOP-92 NSCLC, 83.8%. For the same compound, the growth in the assay on NCI-H522 lung was 75%; in the assay on A549/ATCC NSCLC, 80.5%; in the assay with 786-0 renal, 89.4%; in the assay on COLO 205 colon, 92.8%; in the assay with DU-145 prostate it was 71.2%; with K-562 leukemia it was -30.4% (active). Further, the growth in the assay with MALME-3M melanoma is 106%; with MDA-MB-231 breast, 78.8%; in the assay with RXF 393 renal, 77.3%; in the assay on SF-268 CNS it was 87.3%; in the assay with SF-295 CNS, 99.8%; in the assay with SF-539 CNS it was 51.6%. Besides, the growth in the assay with UACC-257 melanoma is 103%; in the assay with M14 melanoma it was 67.7%.
In the case of `FC(F)(F)c1cccc(-c2cn3c(ccc4ccccc43)n2)c1`, the growth is 79.3% in the assay with NCI-H23 lung; 94.6% with NCI-H226 lung; 97.5% in the assay on NCI-H322M lung; 76.7% in the assay on HOP-62 NSCLC; 97% with NCI-H460 lung; 102% with HOP-92 NSCLC. Besides, the growth in the assay on NCI-H522 lung was 81.8%; in the assay with A549/ATCC NSCLC, 95.4%; with 786-0 renal it was 101%; in the assay on COLO 205 colon it was 109%; with DU-145 prostate, 106%; in the assay with K-562 leukemia it was 86.5%. Besides, the growth is 102% with MALME-3M melanoma; 79.2% with MDA-MB-231 breast; 115% with RXF 393 renal; 98.7% in the assay with SF-268 CNS; 88.5% in the assay with SF-295 CNS; 99.5% in the assay with SF-539 CNS. Besides, the growth in the assay with UACC-257 melanoma was 114%; in the assay on M14 melanoma it was 95.4%.
Consider `Oc1ccccc1/C=N/NC(=S)NC1CC2C=CC1C2` (stereo not given), for which the growth in the assay with NCI-H23 lung was 56.3%; with NCI-H226 lung it was 107%; in the assay with NCI-H322M lung, 83.1%; in the assay on HOP-62 NSCLC, 85.6%; with NCI-H460 lung it was 16.6%; with HOP-92 NSCLC, 82.4%. For the same compound, the growth is 60.3% in the assay with NCI-H522 lung; 69.9% in the assay with A549/ATCC NSCLC; 83.4% with 786-0 renal; 108% in the assay with COLO 205 colon; 88.7% with DU-145 prostate; 33.3% in the assay with K-562 leukemia. The growth with MALME-3M melanoma was 102%; in the assay on MDA-MB-231 breast, 84.2%; with RXF 393 renal, 68.3%; with SF-268 CNS, 67.8%; in the assay on SF-295 CNS, 85%; with SF-539 CNS, 93.8%. The growth in the assay on UACC-257 melanoma is 76.8%; in the assay with M14 melanoma, 47.7%.
With `C=C(C)[C@@H]1C[C@@H]2Cc3ccc(Cl)c(C)c3N1O2`, the growth in the assay with NCI-H23 lung is 97.4%; with NCI-H226 lung, 107%; in the assay on NCI-H322M lung it was 108%; in the assay with HOP-62 NSCLC, 98%; with NCI-H460 lung it was 106%; with HOP-92 NSCLC, 77.5%. Further, the growth was 84.8% with NCI-H522 lung; 89.9% in the assay on A549/ATCC NSCLC; 98.5% with 786-0 renal; 112% with COLO 205 colon; 97.3% with DU-145 prostate; 91.3% with K-562 leukemia. Also, the growth in the assay with MALME-3M melanoma was 120%; with MDA-MB-231 breast, 91.5%; in the assay with RXF 393 renal it was 99.4%; with SF-268 CNS, 96.8%; in the assay on SF-295 CNS, 95.4%; in the assay with SF-539 CNS, 90.8%. Besides, the growth with UACC-257 melanoma is 90%; in the assay with M14 melanoma, 105%.
Consider `Clc1cc(Cl)cc(-c2ccc(-c3ccc(/C=N/NC4=NCCN4)cc3)s2)c1`, for which the growth with NCI-H23 lung is 39.1%; in the assay on NCI-H226 lung, 85.1%; with NCI-H322M lung, 98.3%; in the assay on HOP-62 NSCLC, 71%; in the assay with NCI-H460 lung it was 4.5% (active); with HOP-92 NSCLC, 38.9%. The growth with NCI-H522 lung was 71.4%; with A549/ATCC NSCLC it was -22.4% (active); in the assay with 786-0 renal, 75.8%; in the assay on COLO 205 colon, -17.1% (active); in the assay with DU-145 prostate, 23.4%; in the assay on K-562 leukemia, -1.14% (active). Besides, the growth is 98.3% in the assay with MALME-3M melanoma; 61.5% with MDA-MB-231 breast; 60.6% in the assay on RXF 393 renal; 76.2% in the assay with SF-268 CNS; 93.7% in the assay with SF-295 CNS; 84% in the assay on SF-539 CNS. Further, the values for the growth in the assay on UACC-257 melanoma and with M14 melanoma were 103% and 94.4%, respectively.

(Values after PubChem BioAssay (NCI).)
